In PubChem BioAssay AID2705 (National Center for Advancing Translational Sciences (NCATS), 2010):
The list shows a part of the results. Results filed as inconclusive are left out. Activity calls are given as the source filed them. Calls come from the whole dose curve; as a rule, active = well fitted inhibition curve with a large enough effect; inconclusive = small, poorly fitted or top-dose-only effect; inactive = flat fitted curve, though single readings scatter.

Target: Dual specificity tyrosine-phosphorylation-regulated kinase 1A (Homo sapiens) (UniProt Q13627)
Experiment: Assay for Inhibitors of Dual-Specificity Tyrosine-(Y)-Phosphorylation Regulated Kinase 1A (Kinase-Glo assay)
Settings: recombinant DYRK1A, Kinase-Glo ATP depletion luminescence
Text: NIH Molecular Libraries Probe Production Centers Network [MLPCN] NIH Chemical Genomics Center [NCGC] MLSCN Grant: 1R03MH084827-01 PI Name: Tom Misteli NCGC Assay Overview: The CMGC group of protein kinases which includes CDK-like kinases (Clk) and Dyks are essential kinases found in all eukaryotes. Clks have been implicated to play a role in the regulation of alternative splicing; while Dyrks, in particular over expression of Dyrk1A, has been linked to diseases as Down syndrome (DS; OMIM 190685) and Alzheimer disease (AD; OMIM 104300). Among the members of the CMGC group, the Clks and the Dyrks are very closely related therefore to determine validity and selectivity of an active compound observed in the CLK4 qHTS screen (AID:1770), a bioluminescent counter-screen against Dyrk1A was developed. In addition, potent and selective compounds against Dyrk1A were identified to further assess the role of this enzyme in DS and AD. Dyrk1A (Invitrogen, cat # PV3785) was assayed using ATP and DYRKtide (AnaSpec, cat# 62698) as substrates. Promega Kinase-Glo (cat# V6712) technology was used to detect the residual ATP following kinetic reaction. The Kinase-Glo Plus contains Ultra-Glo [5] luciferase and D-luciferin which generates a bioluminescence signal from the remaining ATP. No enzyme and harmine (Sigma, cat # 286044-1G), a compound shown to inhibit Dyrks were used as a positive control; while DMSO treatment was used as a negative control.
NCGC Assay Protocol Summary: Two uL/well of substrate solution (8uM Dyrktide, 2uM ATP, 25mM Tris-HCl pH 7.5, 10mM MgCl2 , 0.5mM EGTA, 5mM cystein, 0.01% Triton X-100 final concentration) was dispensed into 1536-well assay plates (Greiner, solid white, medium-binding plates) with Aurora Discovery BioRAPTR Flying Reagent Dispenser (FRD, Beckton-Dickenson). Compound solution (23 nL) was transferred to the assay plate using Kalypsys pin tool equipped with a 1536-pin tool. One uL/well enzyme solution (5nM Dyrk1A, 25mM Tris-HCl pH7.5, 10mM MgCl2, 0.5mM EGTA, 5mM cystein, 0.01% Triton X-100 final concentration) was then added using FRD yielding a total kinase reaction volume of 3uL/well. After 2 hours of room temperature incubation, 3uL Kinase-Glo detection reagent was added for a final assay volume of 6uL/well. The plates were spun for 30 seconds (1000 rpm) and incubated at ambient temperature for 2 minutes followed by a luminescence read using Perkin Elmer ViewLux plate reader at 3 seconds exposure time and 2x binning.

Potency, active:
Cc1nc(CNc2ncnc3ccc(-c4ccc5c(c4)OCO5)cc23)cs1 292 nM, c1coc(CCNc2ncnc3ccc(-c4ccc5c(c4)OCO5)cc23)c1 164 nM, CN(Cc1cncn1C)c1ncnc2ccc(-c3ccc4c(c3)OCO4)cc12 2600 nM, Cc1nc(C)c(-c2ccc3ncnc(NCc4ncc[nH]4)c3c2)s1 5190 nM
